The text below walks through data of PubChem BioAssay (Tox21).

Assay [1] deals with Thyrotropin-releasing hormone receptor (Homo sapiens) (UniProt P34981). Kind of assay: qHTS assay to identify small molecule agonists of the thyrotropin-releasing hormone receptor (TRHR) signaling pathway (AID 1346891; calls by dose curve; note: series mostly up to about 58 µM). An outline of the steps: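 Readout was intracellular calcium fluorescence in TRHR-Hek293 cells. Cells were incubated 18 h, dye-loaded 2 h at 37 °C, and treated with compound in agonist mode.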
Chain of Thyrotropin-releasing hormone receptor (Homo sapiens) (P34981 whole entry, looked up): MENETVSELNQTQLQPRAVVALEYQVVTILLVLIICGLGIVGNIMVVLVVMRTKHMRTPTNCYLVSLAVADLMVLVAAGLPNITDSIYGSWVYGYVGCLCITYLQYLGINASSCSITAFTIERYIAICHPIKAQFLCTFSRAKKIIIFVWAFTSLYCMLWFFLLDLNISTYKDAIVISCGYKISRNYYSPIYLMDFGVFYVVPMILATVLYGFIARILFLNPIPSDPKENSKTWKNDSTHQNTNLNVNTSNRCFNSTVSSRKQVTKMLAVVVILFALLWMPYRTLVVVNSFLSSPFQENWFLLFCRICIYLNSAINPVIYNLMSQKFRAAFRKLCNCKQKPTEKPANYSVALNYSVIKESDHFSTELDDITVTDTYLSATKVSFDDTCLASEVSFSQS

Assay [2] in a line: Human pregnane X receptor (PXR) small molecule agonists, qHTS cell viability counter screen (AID 1346977). Note: nearly all actives have a fitted effect of over 50% in size. An outline of the steps: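 In each well, the PXR reporter HepG2 line was checked for viability: CellTiter-Fluor reagent added 23hr post-dosing, fluorescence read after 1hr incubation at 37C.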
A short description of assay [3]: Caspase-3/7 induction in HepG2 cells by small molecules, qHTS assay (AID 1346978). Note: nearly all actives have a fitted effect of over 15% in size. An outline of the steps: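 Wild-type HepG2 cells, 2,000/well, settled 5 hr at 37 C and 5% CO2, then compound-treated for 17 hr; caspase-3/7 activity read by luminescent Caspase-Glo 3/7 after 30 min at room temperature.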
A short description of assay [4]: Caspase-3/7 induction in CHO-K1 cells by small molecules, qHTS cell viability counter screen (AID 1346979). Note: nearly all actives have a fitted effect of over 35% in size. Summed up:
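Following a 5hr settling period, CHO-K1 cells at 1,500 per well received DMSO-dissolved compounds. Cell viability was quantified 16hr later by CellTiter-Fluor fluorescence, measured after 1hr with reagent at 37C.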

Assay [5] can be described thus: Caspase-3/7 induction in HepG2 cells by small molecules, qHTS cell viability counter screen (AID 1346981). Note: series mostly up to about 92 µM; nearly all actives have a fitted effect of over 30% in size. Summed up: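 Steps: seed 2,000 HepG2 cells per well; incubate 5 hr at 37 C; pin-add compounds in DMSO; incubate 16 hr; add CellTiter-Fluor; after 1 hr at 37 C and 5% CO2, read fluorescence.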
Assay [6] has as its target Nuclear receptor subfamily 1 group I member 2 (Homo sapiens) (UniProt O75469). Kind of assay: Human pregnane X receptor (PXR) small molecule agonists, qHTS assay (AID 1346982). Note: nearly all actives have a fitted effect of over 35% in size. Note: potency is the fitted concentration of half-maximal effect. Summed up: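 Agonist mode qHTS: PXR-Luc HepG2 cells plated 5 hr before DMSO-dissolved compounds were pinned in, cultured 24 hr at 37 C, 5% CO2; ONE-Glo luminescence readout.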
In assay [7] the target is Cytochrome P450 2D6 (Homo sapiens) (UniProt P10635). Kind of assay: Cytochrome P450 Family 2 Subfamily D Member 6 (CYP2D6) small molecule antagonists: luciferase reporter qHTS assay (AID 1671196). For activity change, negative = inhibition: series mostly up to about 120 µM. Note: nearly all actives have a fitted effect of over 50% in size. Note: potency is the fitted concentration of half-maximal effect. An outline of the steps: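 P450-Glo format: CYP2D6 converts a proluciferin substrate to luciferin in an NADPH-driven reaction lasting 1 h at room temperature. Light output, proportional to CYP2D6 activity, reflects interference by test chemicals.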
Chain of Cytochrome P450 2D6 (Homo sapiens) (P10635 whole entry, looked up): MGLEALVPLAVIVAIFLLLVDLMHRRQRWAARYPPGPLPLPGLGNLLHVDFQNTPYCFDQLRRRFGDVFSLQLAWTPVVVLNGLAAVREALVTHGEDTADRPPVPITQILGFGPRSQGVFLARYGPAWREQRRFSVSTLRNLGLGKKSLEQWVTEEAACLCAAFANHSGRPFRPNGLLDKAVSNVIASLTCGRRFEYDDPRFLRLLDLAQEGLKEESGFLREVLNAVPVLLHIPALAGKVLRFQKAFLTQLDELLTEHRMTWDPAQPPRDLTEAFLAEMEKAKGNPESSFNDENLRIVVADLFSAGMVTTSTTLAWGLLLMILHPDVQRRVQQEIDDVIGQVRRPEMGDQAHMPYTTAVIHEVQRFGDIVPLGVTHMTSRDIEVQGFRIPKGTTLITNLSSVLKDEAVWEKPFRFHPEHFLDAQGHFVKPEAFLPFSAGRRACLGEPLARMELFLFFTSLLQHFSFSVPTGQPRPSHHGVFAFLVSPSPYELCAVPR

Assay [8] deals with Cytochrome P450 2C19 (Homo sapiens) (UniProt P33261). The experiment in a line: Cytochrome P450 Family 2 Subfamily C Member 19 (CYP2C19) small molecule antagonists: luciferase reporter qHTS assay (AID 1671197). For activity change, negative = inhibition: series mostly up to about 120 µM. Note: nearly all actives have a fitted effect of over 65% in size. Note: potency is the fitted concentration of half-maximal effect. An outline of the steps:
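Compounds were tested on CYP2C19 activity via proluciferin conversion to luciferin. The 37C, 1 h reaction followed NADPH addition; detection reagent stopped it.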

The target of assay [9] is Cytochrome P450 2C9 (Homo sapiens) (UniProt P11712). Kind of assay: Cytochrome P450 Family 2 Subfamily C Member 9 (CYP2C9) small molecule antagonists: luciferase reporter qHTS assay (AID 1671198). For activity change, negative = inhibition: series mostly up to about 120 µM. Note: nearly all actives have a fitted effect of over 50% in size. Note: potency is the fitted concentration of half-maximal effect. An outline of the steps: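 P450-Glo proluciferin substrate with CYP2C9 enzyme; 10 min RT preincubation, then NADPH regeneration 1 h at 37C; luciferin detection reagent 20 min RT, luminescence in relative luminescence units.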
Chain of Cytochrome P450 2C9 (Homo sapiens) (P11712 whole entry, looked up): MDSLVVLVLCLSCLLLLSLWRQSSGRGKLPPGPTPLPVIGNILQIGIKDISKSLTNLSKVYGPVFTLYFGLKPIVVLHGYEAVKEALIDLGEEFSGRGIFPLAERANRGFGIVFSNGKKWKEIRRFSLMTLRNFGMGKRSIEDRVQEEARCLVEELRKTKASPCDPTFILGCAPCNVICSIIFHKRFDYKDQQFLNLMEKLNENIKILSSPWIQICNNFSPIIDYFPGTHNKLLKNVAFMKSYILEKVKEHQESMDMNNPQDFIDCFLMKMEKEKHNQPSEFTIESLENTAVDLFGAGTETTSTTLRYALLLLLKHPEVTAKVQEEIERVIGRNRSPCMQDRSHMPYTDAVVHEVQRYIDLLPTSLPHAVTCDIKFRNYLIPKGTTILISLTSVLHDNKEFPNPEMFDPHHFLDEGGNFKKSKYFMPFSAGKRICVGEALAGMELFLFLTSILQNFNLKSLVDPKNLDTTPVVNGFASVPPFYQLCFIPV

The target in assay [10] is Cytochrome P450 1A2 (Homo sapiens) (UniProt P05177). The experiment in a line: Cytochrome P450 Family 1 Subfamily A Member 2 (CYP1A2) small molecule antagonists: luciferase reporter qHTS assay (AID 1671199). For activity change, negative = inhibition: series mostly up to about 120 µM. Note: nearly all actives have a fitted effect of over 50% in size. Note: potency is the fitted concentration of half-maximal effect. An outline of the steps: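 Inhibition of CYP1A2 conversion of proluciferin to luciferin, detected by luminescence. Reaction run 1 h at room temperature with NADPH regeneration after brief compound preincubation.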
Chain of Cytochrome P450 1A2 (Homo sapiens) (P05177 whole entry, looked up): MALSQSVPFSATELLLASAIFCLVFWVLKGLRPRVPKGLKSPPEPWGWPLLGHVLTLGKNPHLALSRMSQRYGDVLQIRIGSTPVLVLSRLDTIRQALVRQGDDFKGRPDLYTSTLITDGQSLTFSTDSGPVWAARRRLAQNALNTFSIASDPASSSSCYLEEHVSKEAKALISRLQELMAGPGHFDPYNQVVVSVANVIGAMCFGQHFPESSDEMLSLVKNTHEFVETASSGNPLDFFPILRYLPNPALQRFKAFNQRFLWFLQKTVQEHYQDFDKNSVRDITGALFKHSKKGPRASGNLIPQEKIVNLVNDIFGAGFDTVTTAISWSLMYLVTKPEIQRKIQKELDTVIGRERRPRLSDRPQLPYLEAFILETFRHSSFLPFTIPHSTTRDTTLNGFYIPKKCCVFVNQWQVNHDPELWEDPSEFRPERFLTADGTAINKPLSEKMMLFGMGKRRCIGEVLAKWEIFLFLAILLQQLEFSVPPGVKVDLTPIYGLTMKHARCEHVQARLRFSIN

Assay [11] concerns the target Voltage-gated inwardly rectifying potassium channel KCNH2 (Homo sapiens) (UniProt Q12809). The experiment in a line: Human Ether-a-go-go-Related Gene (hERG) channel small molecule antagonists: fluorescence cell-based qHTS assay (AID 1671200). An outline of the steps: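 In this thallium-flux screen, overnight-cultured U2OS cells bearing the channel are dye-loaded in darkness for an hour, rested 10 min at room temperature, and then monitored kinetically at 480/540 nm for two minutes post-stimulus.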

Assay [12] concerns the target Cytochrome P450 3A4 (Homo sapiens) (UniProt P08684). Kind of assay: Cytochrome P450 Family 3 Subfamily A Member 4 (CYP3A4) small molecule antagonists: luciferase reporter qHTS assay (AID 1671201). Summed up: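 CYP3A4 activity was followed with a P450-Glo proluciferin substrate. Test compounds in DMSO were preincubated 10 min; NADPH regeneration then ran 1 h, and light output was read 20 min after detection reagent.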

Assay [13] can be described thus: Caspase-3/7 induction in CHO-K1 cells by small molecules, qHTS assay (AID 1346980). Note: nearly all actives have a fitted effect of over 15% in size. Summed up:
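Wild-type CHO-K1 cells exposed to compounds for 17hr at 37 C, 5% CO2. Caspase-3/7 activity then measured by Caspase-Glo 3/7 luminescence after 30min at room temperature.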

Assay [14] concerns the target Nuclear receptor subfamily 1 group I member 2 (Rattus norvegicus) (UniProt Q9R1A7). The experiment in a line: Rat pregnane X receptor (rPXR) activation by small molecules, qHTS assay (AID 1346983). Note: nearly all actives have a fitted effect of over 20% in size. The settings on record: rPXR luciferase reporter cells, One-Glo luminescence, 24 h; stronger effect = higher value. Summed up:
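Cell-based rPXR activation assay: rPXR cells, 2,000 per well, rested 5hr at 37 C, then exposed to compounds in DMSO for 24 hr at 37 C. Luciferase activity read by One-Glo luminescence after 30 min at room temperature.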

Assay [15] deals with Nuclear receptor subfamily 1 group I member 2 (Homo sapiens) (UniProt O75469). Kind of assay: CYP3A4 induction through human pregnane X receptor (PXR) by small molecules, qHTS assay (AID 1346984). Note: nearly all actives have a fitted effect of over 40% in size. Summed up:
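Steps: seed DPX-2 cells, 5 hr at 37C; pin-transfer compounds; 24 hr at 37C; add Luciferin-IPA (3uM final), 3 hr at 37C; add One-Glo, 30 min RT; read luminescence.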

Assay [16] has the same target. The experiment in a line: Human pregnane X receptor (PXR) activation by small molecules, qHTS assay (AID 1346985). Note: nearly all actives have a fitted effect of over 40% in size. An outline of the steps:
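DPX-2 cells (HepG2 co-transfected with a PXR response element and a CYP3A4-promoter luciferase construct) were seeded at 2,000 per well, rested 5 hr at 37C, then exposed to DMSO-dissolved compounds for 24 hr. Activation was read as luciferase luminescence.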

Unmarked numbers belong to inactive results. Results filed as inconclusive are left out. Active and inactive are the calls of the source. Unless noted, calls come from the whole dose curve; as a rule, active = well fitted curve in the direction sought with a large enough effect in the repeat runs; inconclusive = weak or mixed curves; inactive = no such curve, though single readings can be large; an effect the other way counts as inactive or inconclusive.
% is set by controls: 0 for no effect and ±100 for the full control effect.

Chain of Nuclear receptor subfamily 1 group I member 2 (Rattus norvegicus) (Q9R1A7 whole entry, looked up): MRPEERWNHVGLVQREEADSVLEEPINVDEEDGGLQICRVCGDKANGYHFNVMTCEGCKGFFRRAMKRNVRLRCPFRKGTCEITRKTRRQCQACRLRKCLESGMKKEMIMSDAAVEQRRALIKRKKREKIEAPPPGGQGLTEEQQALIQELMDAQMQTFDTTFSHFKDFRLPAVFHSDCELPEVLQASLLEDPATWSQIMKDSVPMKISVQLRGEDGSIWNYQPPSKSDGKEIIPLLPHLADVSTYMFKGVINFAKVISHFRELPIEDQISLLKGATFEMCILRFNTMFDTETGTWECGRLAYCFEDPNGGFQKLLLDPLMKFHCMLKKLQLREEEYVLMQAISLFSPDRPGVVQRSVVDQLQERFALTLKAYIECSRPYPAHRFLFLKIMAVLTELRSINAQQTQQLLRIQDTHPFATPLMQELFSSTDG
Chain of Cytochrome P450 2C19 (Homo sapiens) (P33261 whole entry, looked up): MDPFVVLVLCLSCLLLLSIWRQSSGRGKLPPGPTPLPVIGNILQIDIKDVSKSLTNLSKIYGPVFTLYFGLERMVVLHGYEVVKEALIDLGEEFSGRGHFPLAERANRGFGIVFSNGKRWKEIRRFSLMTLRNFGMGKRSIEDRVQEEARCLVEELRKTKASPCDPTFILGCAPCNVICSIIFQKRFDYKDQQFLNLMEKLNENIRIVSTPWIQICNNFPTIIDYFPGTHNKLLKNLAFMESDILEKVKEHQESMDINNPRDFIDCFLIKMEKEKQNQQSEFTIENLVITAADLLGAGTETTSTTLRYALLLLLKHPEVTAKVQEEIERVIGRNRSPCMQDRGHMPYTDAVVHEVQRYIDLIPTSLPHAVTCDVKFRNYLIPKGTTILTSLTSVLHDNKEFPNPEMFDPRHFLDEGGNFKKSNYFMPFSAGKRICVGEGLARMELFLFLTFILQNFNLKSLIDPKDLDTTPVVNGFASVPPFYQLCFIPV
Chain of Cytochrome P450 3A4 (Homo sapiens) (P08684 whole entry, looked up): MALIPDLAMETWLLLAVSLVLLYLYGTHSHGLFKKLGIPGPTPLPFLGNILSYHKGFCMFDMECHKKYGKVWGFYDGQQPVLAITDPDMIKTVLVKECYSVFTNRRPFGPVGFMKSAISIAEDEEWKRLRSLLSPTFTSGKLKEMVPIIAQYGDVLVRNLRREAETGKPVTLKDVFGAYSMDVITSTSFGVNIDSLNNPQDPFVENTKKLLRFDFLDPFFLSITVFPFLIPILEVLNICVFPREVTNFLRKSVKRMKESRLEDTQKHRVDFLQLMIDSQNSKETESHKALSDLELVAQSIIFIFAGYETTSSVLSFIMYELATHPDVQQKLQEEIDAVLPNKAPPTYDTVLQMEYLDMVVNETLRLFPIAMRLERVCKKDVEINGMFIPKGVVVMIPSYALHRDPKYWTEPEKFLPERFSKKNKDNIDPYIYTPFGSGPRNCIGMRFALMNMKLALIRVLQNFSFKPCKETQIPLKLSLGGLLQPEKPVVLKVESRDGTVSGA
Chain of Voltage-gated inwardly rectifying potassium channel KCNH2 (Homo sapiens) (Q12809 whole entry, looked up): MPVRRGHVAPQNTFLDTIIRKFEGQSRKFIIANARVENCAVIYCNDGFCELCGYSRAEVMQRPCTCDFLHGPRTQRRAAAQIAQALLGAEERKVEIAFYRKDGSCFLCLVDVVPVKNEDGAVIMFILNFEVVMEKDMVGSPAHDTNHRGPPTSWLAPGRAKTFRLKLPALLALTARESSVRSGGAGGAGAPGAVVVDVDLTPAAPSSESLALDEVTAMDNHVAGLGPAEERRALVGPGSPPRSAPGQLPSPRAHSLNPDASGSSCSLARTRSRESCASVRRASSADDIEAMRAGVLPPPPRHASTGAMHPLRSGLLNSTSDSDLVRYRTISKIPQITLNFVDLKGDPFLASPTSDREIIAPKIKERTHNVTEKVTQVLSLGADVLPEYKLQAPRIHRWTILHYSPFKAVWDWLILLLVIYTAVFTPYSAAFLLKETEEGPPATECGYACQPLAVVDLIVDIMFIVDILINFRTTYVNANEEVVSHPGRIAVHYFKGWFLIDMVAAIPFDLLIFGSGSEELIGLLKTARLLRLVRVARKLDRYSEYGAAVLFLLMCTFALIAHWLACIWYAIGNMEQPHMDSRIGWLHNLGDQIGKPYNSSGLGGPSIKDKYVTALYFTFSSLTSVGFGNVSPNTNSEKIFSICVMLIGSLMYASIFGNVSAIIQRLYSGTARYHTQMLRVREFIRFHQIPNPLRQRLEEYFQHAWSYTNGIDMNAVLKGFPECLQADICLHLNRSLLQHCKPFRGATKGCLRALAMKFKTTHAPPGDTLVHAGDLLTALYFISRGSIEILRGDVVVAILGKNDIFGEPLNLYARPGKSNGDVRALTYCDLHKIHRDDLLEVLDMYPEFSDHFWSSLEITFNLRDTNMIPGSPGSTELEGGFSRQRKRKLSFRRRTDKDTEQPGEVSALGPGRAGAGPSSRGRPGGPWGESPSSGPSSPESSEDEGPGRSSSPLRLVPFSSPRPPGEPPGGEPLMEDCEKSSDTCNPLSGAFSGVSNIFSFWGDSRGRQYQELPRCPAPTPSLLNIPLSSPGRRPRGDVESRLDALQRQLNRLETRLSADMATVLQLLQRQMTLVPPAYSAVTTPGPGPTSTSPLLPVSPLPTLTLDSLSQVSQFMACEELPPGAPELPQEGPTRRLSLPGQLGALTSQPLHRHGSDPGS
Chain of Nuclear receptor subfamily 1 group I member 2 (Homo sapiens) (O75469 whole entry, looked up): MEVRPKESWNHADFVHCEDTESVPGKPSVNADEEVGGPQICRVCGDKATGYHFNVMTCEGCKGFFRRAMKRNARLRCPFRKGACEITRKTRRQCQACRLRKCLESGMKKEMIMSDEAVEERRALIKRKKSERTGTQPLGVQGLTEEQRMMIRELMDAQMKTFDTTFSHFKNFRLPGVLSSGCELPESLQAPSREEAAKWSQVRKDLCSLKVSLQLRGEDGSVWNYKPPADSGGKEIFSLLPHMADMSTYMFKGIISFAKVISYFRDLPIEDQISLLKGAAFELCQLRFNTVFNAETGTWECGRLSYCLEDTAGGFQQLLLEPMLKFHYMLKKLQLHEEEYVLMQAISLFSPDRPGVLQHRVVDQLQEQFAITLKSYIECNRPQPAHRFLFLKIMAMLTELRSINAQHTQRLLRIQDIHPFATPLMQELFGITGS

`Cc1cc(Cl)c(C)cc1Cl`: the call in [1] was inactive. The Potency entry in assay [2], in assay [3], in assay [4], in assay [5], in assay [6] and in assay [7] was “inactive” throughout. The Potency result in assay [8], in assay [9], in assay [10], in [11] and in [12] was “inactive” in each case.
With `O=S(O)(O)=S`, the figures for the activation in assay [1] and in assay [6] were 0.644% [at 5.23 µM] and 4.46% [at 8.39 µM], respectively. Moreover, the activity change, negative = cytotoxicity in assay [2] was -0.159% [at 8.39 µM]; in assay [4] it was 4.08% [at 8.39 µM]. The caspase activation in [3] was 0.115% [at 8.39 µM]. Further, the caspase-3/7 activation in assay [13] was 0.413% [at 8.39 µM]. The activity change, negative = inhibition in assay [7] was -0.0268% [at 10.5 µM]; in [8] it was -17.3% [at 10.5 µM]; in assay [9] it was -6.3% [at 10.5 µM]; in [10] it was -12.3% [at 10.5 µM]; in [11], -2.48% [at 6.97 µM]; in [12], 0.412% [at 10.5 µM].
`COc1ccc(Br)c(C)c1`: the outcome in [1] was inactive. In addition, the Potency result in assay [2], in assay [3], in [4], in assay [5], in assay [6] and in assay [7] was “inactive” throughout. Also, the Potency entry in assay [9], in assay [11] and in [12] was “inactive” in each case. The Potency is 36 µM (active) in assay [8] and 32 µM (active) in assay [10].
In the case of `COc1nccnc1NS(=O)(=O)c1ccc(N)cc1`, the result in assay [1] and in assay [13] was inactive. For the same compound, the Potency entry in [2], in [3], in [4], in [6], in assay [15] and in assay [16] was “inactive” each time. The Potency entry in assay [7], in assay [8], in assay [9], in assay [10], in assay [11] and in assay [12] was “inactive” throughout. For the same compound, in assay [14], the max activation was 3.09%.
As for `BrCCCCCBr`, the compound was called inactive in assay [1] and in [13]. Further, the Potency entry in [2], in assay [3], in assay [4], in assay [6], in assay [7] and in [8] was “inactive” in each case. Also, the Potency entry in [9], in [11] and in [12] was “inactive” in each case.
Take `Cc1ccc2c(c1)OCC(=O)CO2`: the compound was classed as inactive in assay [1] and in [13]. The Potency entry in assay [2], in assay [3], in assay [4], in [6], in assay [9] and in assay [11] was “inactive” in each case. Besides, in [12], the Potency result is “inactive”. Also, the Potency in assay [7] was 35.6 µM (active).
`CC(C)=CCOC(=O)c1ccccc1`: the call in assay [1] and in assay [13] was inactive. The Potency entry in assay [2], in assay [3], in assay [4], in [6], in assay [7] and in assay [8] was “inactive” throughout. Also, the Potency entry in assay [9], in assay [11] and in assay [12] was “inactive” in each case.
As to `O=P(O)(O)OP(=O)(O)O`, the outcome in [1] and in [13] was inactive. For the same compound, the Potency entry in assay [2], in assay [3], in assay [4] and in [11] was “inactive” in each case. Moreover, the max activation in assay [14] is 1.84%.
With `CCCCCCCCC1CCC(=O)O1` (stereo unspecified), the call in assay [1] and in assay [13] was inactive. Also, the Potency result in [2], in [3], in [4], in [11] and in assay [12] was “inactive” throughout. The Potency in assay [6] is 30.6 µM (active); in assay [8], 56.4 µM (active); in [9], 71 µM (active).
Regarding `Cc1ccsc1/C=C/C1=NCCCN1C`, the call in assay [1] and in assay [13] was inactive. The Potency result in assay [2], in [3], in [4], in assay [6], in [15] and in assay [16] was “inactive” in each case. Also, the Potency entry in assay [8] and in assay [12] was “inactive” throughout. In addition, the max activation in assay [14] is -1.84%.
